# Measurements published in ChEMBL document CHEMBL3988442, “University of Dundee, Small-Polar-MMV Screening Library” (2021).
# In all, about 48,000 compounds went through this assay and about 13,000 (27%) showed an effect of 50% or more. The list shows a part of the results.
# Tested on: Wolbachia pipientis
# Assay: Anti-Wolbachia Cell-Based Screen
# Assay type: functional
# Parameters: scale not given: in the data most compounds retested in dose-response had high values
# Conditions: 5 µM
row,Structure (SMILES),Percent Effect [%]
1,O=C(c1n[nH]c2c1CCC2)N1CCCC1c1nc(-c2ccccn2)no1 (centres undefined),14.67
2,CN(Cc1nnc2ccccn12)C(=O)CCNC(=O)C(C)(C)C,7.202
3,Cn1ccnc1COc1ccc(COC(=O)C2CCCO2)cc1 (centres undefined),0.9583
4,CC(C)c1nccn1C1CCCN(C(=O)c2ccn(C)c(=O)c2)C1 (centres undefined),-3.204
5,c1c[nH]c(-c2cn(CCSc3cnn[nH]3)nn2)n1,-6.5
6,CC(C)COC(=O)N1CCCN(C(=O)c2ccnc(N(C)C)c2)CC1,6.425
7,COCCC(=O)N1Cc2cnc(Cc3ccc(OC)cc3)nc2C1,-12.22
8,CCn1ccnc1CN1CCCN(C(=O)c2cccc(C#N)c2)CC1,-3.279
9,COc1ccccc1CC(NC(=O)N1CCOCC1)C(C)C (centres undefined),-8.474
10,Cc1cnn(C2CCCN(C(=O)CCCOc3cccc(F)c3)C2)c1 (centres undefined),4.981
11,CC(C)c1ccc(-c2nnn(CCNS(C)(=O)=O)n2)cc1,-15.95
12,Cc1cccc(N2CCC3(CCCN3Cc3c(C)nn(C)c3C)CC2)n1,12.41
13,NCC1CCC2(CCN(C(=O)c3ccccn3)CC2)CO1.O=C(O)C(F)(F)F.O=C(O)C(F)(F)F (centres undefined),112.6
14,O=C(CN1CCCC1CCCO)NCc1ccccn1 (centres undefined),111.1
15,CCn1nc(CNC(=O)C2CCCN(C(=O)COC)C2)c2ccccc21 (centres undefined),-19.96
16,O=C(NCCc1cccnc1)NCCc1cccs1,-0.2291
17,Cc1cn(Cc2ccc(F)c(F)c2)nc1N,106.9
18,CN1CCN(C2CCN(CCOc3ccc(F)cc3)CC2)C1=O,-2.232
19,Cc1nc2c(c(NC3CC3)n1)CCN(C(=O)C1(C#N)CC1)CC2,-9.329
20,Cc1noc(C)c1CNc1cccc(C(=O)N(C)c2ccccc2)c1,8.742
21,COC(C)(C)CC(C)NCc1nncn1C1CCCCC1 (centres undefined),-17.97
22,Cc1nn(C)c(C)c1C1CCCN1Cc1nc(C)c2ccccc2n1 (centres undefined),40.75
23,Cn1cc(CN2CC[C@@H]3[C@@H](CCC(=O)N3CCc3ccccc3)C2)cn1,-6.541
24,COCCCNC(=O)CN(C)C(=O)c1cc(C)ccc1O,-8.655
25,Cc1ncnc2c1CCN(C(=O)N(C)C)CC2,95.78
26,O=C(CCc1cscn1)N1CCCC(n2ccnc2)C1 (centres undefined),-7.112
27,COCC(=O)Nc1ccc2c(c1)CN(C(=O)c1ccco1)CC2,105.1

row,Structure (SMILES),Percent Effect [%]
1,c1cc(-c2cnccn2)cc(-c2ccn(CCN3CCCCC3)n2)c1,11.58
2,O=C(c1ccc2c(c1)CCCC2)N1CCn2ncnc2C1,90.14
3,COCCCNC(=O)c1c(C)noc1C(C)C,99.64
4,O=S(=O)(NCCNc1cc(-n2cccc2)ncn1)c1cccs1,9.931
5,C=C(C)CN(CC)Cc1nc(CC)no1,1.944
6,CC(CC#N)N(C)Cc1ccccc1Cl (centres undefined),14.98
7,CC(C)CCN1C(=O)CC(N(C)Cc2nc3ccccc3c(=O)[nH]2)C1=O (centres undefined),-3.315
8,COCc1nn(C(C)C)c2c1CCN(Cc1ccc(C)s1)C2.O=C(O)C(F)(F)F,2.652
9,CN1CCC(N(C)C[C@H]2CC[C@@H](Cc3cccc(O)c3)O2)CC1,-5.981
10,CN(C)C(=O)CO[C@@H]1CC[C@H]2[C@H]1OCCN2c1ncccn1.O=C(O)C(F)(F)F,-13.26
11,COc1ccc(CCN2CCC(N3CCN(C)C3=O)CC2)cc1,-2.52
12,COCc1nc(N(C)C)ncc1C(=O)Nc1ccn(C)n1,4.031
13,CCCS(=O)(=O)N1CCC2(CC1)CN(C(=O)N(C)C)c1ccccc12,-3.576
14,CC1=C(C#N)C(=O)NC(=O)/C1=C\c1c(C)nn(-c2ccc(C)cc2)c1O,117.9
15,CCOCC(=O)N1CCC(c2nc(-c3cccnn3)no2)CC1,-10.28
16,O=C(NC1CC1)C1CCN(c2cccc(C(F)(F)F)n2)CC1,-5.657
17,CS(=O)(=O)CCN(CC1CCCO1)C1CCCC1 (centres undefined),-6.798
18,COc1ccc(CN2CCN(C(C)c3nc(C4CC4)no3)CC2)cc1 (centres undefined),8.61
19,O=C(NCc1ccc(-n2cncn2)nc1)c1ccc2c(c1)CCO2,2.792
20,O=C(CCN1CCOC(Cn2cccn2)C1)NC1CCCC1 (centres undefined),3.251
21,O=C(NCC1CCOC1)c1cc(-c2ccc(Cl)cc2)n[nH]1 (centres undefined),-17.32
22,COCC(O)CNc1cncc(Br)c1 (centres undefined),-2.667
23,CCOCC1CC2(CCN(C(=O)C3CCSCC3)CC2)CO1 (centres undefined),-12.12
24,COc1cc(F)ccc1C(C(=O)O)N1CCN(C2CCCCC2)CC1 (centres undefined),-11.47
25,Cc1ccn(CCC(=O)N2CCCC(Cc3cccnc3)C2)n1 (centres undefined),122.4
26,COC(C)(C)c1noc(C2(C#N)CCCC2)n1,-17.37
27,CC(=O)N1CCC(n2ccc(-c3cnc(NCC(C)C)nc3)n2)CC1,75.49
